Data: PubChem BioAssay (EPA / NIEHS)
Calls of active or inactive are those of the source. Rule for the calls: active = hit-call score of the fitted dose curve at least 0.9, where 1 is the maximum; inactive = score below 0.9.

Experiments:
Conditions in all cases: mRNA level, 48 h; actives raise or lower the signal
[1] = read-out: Caspase-3 (Homo sapiens) (UniProt P42574); assay: LTEA_HepaRG_CASP3: Life Technologies and Expression Analysis (LTEA) Assay for cysteine-aspartic acid protease (CASP3) using HepaRG (AID 2283477)
How it was run: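 In HepaRG liver cells dosed for 48 h at up to 100 uM (eight-point, duplicate), CASP3 expression changes are scored by qRT-PCR. Activity is fitted in both directions with 0.5% DMSO as baseline.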

[2] = read-out: Cytochrome P450 (CYP24A1), CYP24A1 (gene 1591); assay: LTEA_HepaRG_CYP24A1: Life Technologies and Expression Analysis (LTEA) Assay for Cytochrome P450 (CYP24A1) using HepaRG (AID 2283478)
How it was run: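 Human liver HepaRG cultures receive each chemical for 48 h across an eight-point half-log series topping at 100 uM in 0.5% DMSO. Induction or suppression of CYP24A1 mRNA is scored relative to vehicle after housekeeping-gene normalization.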

[3] = read-out: Cytochrome P450 (CYP1A2), CYP1A2 (gene 1544); assay: LTEA_HepaRG_CYP1A2: Life Technologies and Expression Analysis (LTEA) Assay for Cytochrome P450 (CYP1A2) using HepaRG (AID 2283479)
How it was run: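 Assesses CYP1A2 mRNA in human HepaRG liver cells after 48 h chemical exposure at up to 100 uM. Values come from qRT-PCR with bidirectional curve fitting relative to DMSO.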

[4] = read-out: cysteine-aspartic acid protease (CASP8), CASP8 (gene 841); assay: LTEA_HepaRG_CASP8: Life Technologies and Expression Analysis (LTEA) Assay for cysteine-aspartic acid protease (CASP8) using HepaRG (AID 2283480)
How it was run: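 CASP8 transcript measured by TaqMan qRT-PCR with ACTB/GAPDH/POLR2A normalization, after 48 h chemical exposure of HepaRG cells in serum-free induction medium. Eight concentrations, top 100 uM, half-log steps, 0.5% DMSO vehicle; fits in both directions versus DMSO.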

[5] = read-out: Cytochrome P450 (CYP2B6), CYP2B6 (gene 1555); assay: LTEA_HepaRG_CYP2B6: Life Technologies and Expression Analysis (LTEA) Assay for Cytochrome P450 (CYP2B6) using HepaRG (AID 2283481)
How it was run: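 Using 48 h treatment of HepaRG cells in serum-free induction medium, concentrations spanned half-log steps from 100 uM in 0.5% DMSO vehicle. CYP2B6 mRNA induction or loss is scored by qRT-PCR against DMSO.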

[6] = read-out: Cytochrome P450 2C19 (Homo sapiens) (UniProt P33261); assay: LTEA_HepaRG_CYP2C19: Life Technologies and Expression Analysis (LTEA) Assay for CYP2C19 using HepaRG (AID 2283482)
How it was run: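 Human HepaRG liver cells received test chemicals for 48 h (highest 100 uM, half-log dilutions in 0.5% DMSO). CYP2C19 mRNA induction or loss is read by multiplexed qRT-PCR and fitted in both directions versus vehicle.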

[7] = read-out: CYP2C8 (gene 1558); assay: LTEA_HepaRG_CYP2C8: Life Technologies and Expression Analysis (LTEA) Assay for CYP2C8 using HepaRG (AID 2283483)
How it was run: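 CYP2C8 expression measured by TaqMan qRT-PCR and normalized to three housekeeping genes. HepaRG cultures were treated for 48 h with an eight-point half-log series topping at 100 uM, vehicle 0.5% DMSO, duplicates; fitted both directions against DMSO.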

[8] = read-out: CYP2C9 (gene 1559); assay: LTEA_HepaRG_CYP2C9: Life Technologies and Expression Analysis (LTEA) Assay for CYP2C9 using HepaRG (AID 2283484)
How it was run: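 CYP2C9 transcript level, quantified by TaqMan qRT-PCR against three housekeeping genes, was fitted bidirectionally relative to 0.5% DMSO. HepaRG cultures were treated 48 h, in duplicate, at eight half-log concentrations topping at 100 uM.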

[9] = read-out: CYP2E1 (gene 1571); assay: LTEA_HepaRG_CYP2E1: Life Technologies and Expression Analysis (LTEA) Assay for CYP2E1 using HepaRG (AID 2283485)
How it was run: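 Assay uses 48 h exposure of HepaRG hepatic cells, eight concentrations to 100 uM. Expression of CYP2E1 is quantified by TaqMan qRT-PCR with ACTB, GAPDH and POLR2A normalization; curves fitted in both directions relative to vehicle.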

[10] = read-out: CYP4A11 (gene 1579); assay: LTEA_HepaRG_CYP4A11: Life Technologies and Expression Analysis (LTEA) Assay for CYP4A11 using HepaRG (AID 2283486)
How it was run: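 Readout is CYP4A11 mRNA induction or suppression (qRT-PCR, ACTB/GAPDH/POLR2A normalization) in human HepaRG cells after 48 h chemical treatment, concentrations to 100 uM in 0.5% DMSO, fitted bidirectionally against vehicle.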

[11] = read-out: Cytochrome P450 3A4 (Homo sapiens) (UniProt P08684); assay: LTEA_HepaRG_CYP3A4: Life Technologies and Expression Analysis (LTEA) Assay for CYP3A4 using HepaRG (AID 2283487)
How it was run: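 CYP3A4 transcript measured by TaqMan qRT-PCR and normalized to three housekeeping genes after 48 h chemical exposure of human HepaRG cells. Top concentration 100 uM, half-log steps, 0.5% DMSO vehicle; gain or loss fitted against DMSO baseline.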

[12] = read-out: DNA damage-inducible transcript 3 (DDIT3), DDIT3 (gene 1649); assay: LTEA_HepaRG_DDIT3: Life Technologies and Expression Analysis (LTEA) Assay for DNA damage-inducible transcript 3 (DDIT3) using HepaRG (AID 2283488)
How it was run: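 Eight-point concentration-response (100 uM highest, half-log dilutions) in HepaRG, 48 h, duplicate wells. Endpoint: qRT-PCR mRNA, normalized (ACTB, GAPDH, POLR2A), bidirectional fitting with DMSO as baseline.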

[13] = read-out: Pro-epidermal growth factor (Homo sapiens) (UniProt P01133); assay: LTEA_HepaRG_EGF: Life Technologies and Expression Analysis (LTEA) Assay for Epidermal growth factor (EGF) using HepaRG (AID 2283489)
How it was run: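 EGF expression changes in human HepaRG cells are scored by bidirectional fitting relative to 0.5% DMSO controls. Chemicals are tested at eight half-log concentrations up to 100 uM for 48 h in serum-free induction medium.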

[14] = read-out: Early growth response protein 1 (EGR1) transcription factor, EGR1 (gene 1958); assay: LTEA_HepaRG_EGR1: Life Technologies and Expression Analysis (LTEA) Assay for Early growth response protein 1 (EGR1) transcription factor using HepaRG (AID 2283490)
How it was run: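 EGR1 transcript levels quantified by qRT-PCR (Fluidigm arrays) against three housekeeping genes after 48 h chemical exposure of HepaRG cells. Eight-point half-log series topping at 100 uM, 0.5% DMSO vehicle, analyzed for gain or loss.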

[15] = read-out: Ezrin (EZR), EZR (gene 7430); assay: LTEA_HepaRG_EZR: Life Technologies and Expression Analysis (LTEA) Assay for Ezrin (EZR) using HepaRG (AID 2283491)
How it was run: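 HepaRG, 48 h chemical exposure, 8-pt half-log series from 100 uM, 0.5% DMSO vehicle, duplicates. Read-out: EZR mRNA by TaqMan qRT-PCR (Fluidigm array), housekeeping-normalized; bidirectional curve fit vs DMSO baseline.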

[16] = read-out: Cytochrome P450 3A7 (Homo sapiens) (UniProt P24462); assay: LTEA_HepaRG_CYP3A7: Life Technologies and Expression Analysis (LTEA) Assay for CYP3A7 using HepaRG (AID 2283492)
How it was run: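 Cells were thawed, plated, cultured 48 h, then treated for a further 48 h with chemicals (eight-point half-log series from 100 uM, 0.5% DMSO). RNA was isolated and CYP3A7 expression quantified by qRT-PCR normalised to ACTB, GAPDH and POLR2A.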

[17] = read-out: CYP3A5 (gene 1577); assay: LTEA_HepaRG_CYP3A5: Life Technologies and Expression Analysis (LTEA) Assay for CYP3A5 using HepaRG (AID 2283493)
How it was run: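 Readout was CYP3A5 mRNA by qRT-PCR. HepaRG cultures were exposed for 48 h in serum-free induction medium to chemicals at up to 100 uM, and responses were fitted in both directions relative to DMSO vehicle.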

[18] = read-out: Fatty Acid-Binding Protein 1 (FABP1), FABP1 (gene 2168); assay: LTEA_HepaRG_FABP1: Life Technologies and Expression Analysis (LTEA) Assay for Fatty Acid-Binding Protein 1 (FABP1) using HepaRG (AID 2283494)
How it was run: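 FABP1 expression by TaqMan qRT-PCR, normalised to three housekeeping genes, in HepaRG cells after 48 h chemical treatment. Eight-point half-log series topping at 100 uM in 0.5% DMSO, duplicates; gain or loss fitted relative to vehicle.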

[19] = read-out: Cytochrome P450 4A22 (Homo sapiens) (UniProt Q5TCH4); assay: LTEA_HepaRG_CYP4A22: Life Technologies and Expression Analysis (LTEA) Assay for Cytochrome P450 4A22 (CYP4A22) using HepaRG (AID 2283495)
How it was run: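 Cryopreserved HepaRG cells, plated and cultured 48 h, then switched to serum-free induction medium and treated 48 h (duplicates, up to 100 uM, half-log steps, 0.5% DMSO). Expression change of CYP4A22 was fitted bidirectionally against vehicle.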

[20] = read-out: Cytochrome P450 7A1 (Homo sapiens) (UniProt P22680); assay: LTEA_HepaRG_CYP7A1: Life Technologies and Expression Analysis (LTEA) Assay for Cytochrome P450 7A1 (CYP7A1) using HepaRG (AID 2283496)
How it was run: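 Using 0.5% DMSO as vehicle and baseline, chemicals were tested in duplicate over an 8-point range from 100 uM on HepaRG cells for 48 h; qRT-PCR signals were normalised to ACTB, GAPDH and POLR2A.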

Measured: AC50

Cytochrome P450 2C19 (Homo sapiens), sequence (P33261 whole entry, looked up): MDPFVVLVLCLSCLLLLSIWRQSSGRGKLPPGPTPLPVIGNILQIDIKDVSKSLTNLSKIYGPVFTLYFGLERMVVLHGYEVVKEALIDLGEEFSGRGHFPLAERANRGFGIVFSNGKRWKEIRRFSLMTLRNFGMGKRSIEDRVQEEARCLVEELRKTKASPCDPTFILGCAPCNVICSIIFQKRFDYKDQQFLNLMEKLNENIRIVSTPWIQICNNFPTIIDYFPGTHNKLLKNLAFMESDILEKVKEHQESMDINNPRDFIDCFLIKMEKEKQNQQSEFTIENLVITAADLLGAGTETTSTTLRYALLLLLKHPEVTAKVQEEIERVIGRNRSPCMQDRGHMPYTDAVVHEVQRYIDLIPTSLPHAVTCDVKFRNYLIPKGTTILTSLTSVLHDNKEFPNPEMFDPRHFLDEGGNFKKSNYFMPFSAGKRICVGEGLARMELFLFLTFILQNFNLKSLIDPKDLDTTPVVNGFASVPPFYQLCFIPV
Caspase-3 (Homo sapiens), sequence (P42574 whole entry, looked up): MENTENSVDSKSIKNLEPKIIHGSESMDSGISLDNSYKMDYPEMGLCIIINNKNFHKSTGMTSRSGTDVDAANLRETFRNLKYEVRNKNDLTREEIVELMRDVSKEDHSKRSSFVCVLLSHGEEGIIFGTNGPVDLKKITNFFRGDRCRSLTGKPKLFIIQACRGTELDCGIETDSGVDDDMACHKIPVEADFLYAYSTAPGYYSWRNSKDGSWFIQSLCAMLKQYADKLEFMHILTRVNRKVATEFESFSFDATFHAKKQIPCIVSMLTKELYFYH
Cytochrome P450 3A4 (Homo sapiens), sequence (P08684 whole entry, looked up): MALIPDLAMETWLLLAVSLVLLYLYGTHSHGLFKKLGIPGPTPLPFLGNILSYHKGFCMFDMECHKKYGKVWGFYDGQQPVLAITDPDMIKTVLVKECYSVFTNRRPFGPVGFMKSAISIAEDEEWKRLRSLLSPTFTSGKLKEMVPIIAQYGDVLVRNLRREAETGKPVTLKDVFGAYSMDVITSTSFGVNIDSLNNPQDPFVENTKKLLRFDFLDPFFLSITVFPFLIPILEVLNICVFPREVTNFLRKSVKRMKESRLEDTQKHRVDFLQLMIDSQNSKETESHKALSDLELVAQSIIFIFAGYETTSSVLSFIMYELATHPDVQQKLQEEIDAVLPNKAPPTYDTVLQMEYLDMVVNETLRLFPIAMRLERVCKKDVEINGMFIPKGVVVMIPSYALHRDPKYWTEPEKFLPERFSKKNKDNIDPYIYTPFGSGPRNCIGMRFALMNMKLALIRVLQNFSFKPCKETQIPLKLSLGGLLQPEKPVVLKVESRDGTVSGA
Cytochrome P450 3A7 (Homo sapiens), sequence (P24462 whole entry, looked up): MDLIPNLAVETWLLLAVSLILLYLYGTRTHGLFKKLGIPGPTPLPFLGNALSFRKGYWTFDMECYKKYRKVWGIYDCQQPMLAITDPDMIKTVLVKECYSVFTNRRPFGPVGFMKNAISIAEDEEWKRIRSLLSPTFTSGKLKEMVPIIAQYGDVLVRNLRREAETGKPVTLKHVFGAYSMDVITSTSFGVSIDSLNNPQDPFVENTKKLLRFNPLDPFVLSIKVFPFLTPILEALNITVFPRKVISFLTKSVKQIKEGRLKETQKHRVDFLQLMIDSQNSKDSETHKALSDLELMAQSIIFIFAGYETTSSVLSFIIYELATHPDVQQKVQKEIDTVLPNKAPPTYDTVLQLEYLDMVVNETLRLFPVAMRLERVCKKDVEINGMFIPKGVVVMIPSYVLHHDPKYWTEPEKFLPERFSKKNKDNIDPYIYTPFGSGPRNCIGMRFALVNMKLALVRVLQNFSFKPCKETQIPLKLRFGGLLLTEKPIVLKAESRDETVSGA

CCOC(=O)c1ccc(C2CCC(NC[C@H](O)COc3ccc(O)c(NS(C)(=O)=O)c3)CC2)cc1 (stereo partly specified)
inactive: all assays above

O=C(CCCCCCCCc1cccnc1)N1CCC(C=C(c2ccccc2)c2ccccc2)CC1
active: [1] 61.9 µM | [3] 17 µM | [5] 12.3 µM | [6] 34.9 µM | [7] 29.7 µM | [8] 31.2 µM | [9] 14.1 µM | [10] 12.6 µM | [11] 32 µM | [12] 22.1 µM | [14] 12.2 µM | [15] 13.1 µM | [18] 26.9 µM | [20] 27.1 µM
inactive: [2] | [4] | [13] | [16] | [17]

Oc1ccc2c(c1)-c1ccccc1C2
active: [3] 21.4 µM | [5] 50 µM | [20] 4.87 µM
inactive: all other assays above

CC[C@H]1CC[C@H](NCc2cc3c(cc2OC)[C@H]2C[C@H]2C(=O)N3C)[C@H](c2ccccc2)N1
active: [3] 33.8 µM | [5] 11.7 µM | [6] 10.8 µM | [7] 11.1 µM | [9] 50 µM | [10] 81.8 µM | [11] 14.2 µM | [12] 50 µM | [16] 8.34 µM | [17] 50 µM | [19] 76.8 µM
inactive: [1] | [2] | [4] | [8] | [13] | [14] | [15] | [18] | [20]

C=CC(=C)CCC=C(C)C
active: [3] 27.2 µM
not listed: [19]
inactive: all other assays above

COc1ccc(-n2nc(C(F)F)cc2-c2ccc(S(C)=O)cc2)cc1 (stereo unspecified)
active: [3] 50 µM | [5] 13.4 µM | [6] 26.8 µM | [9] 25 µM | [10] 68.8 µM | [11] 17.1 µM | [16] 19.3 µM | [19] 15.6 µM
inactive: all other assays above

O=C(NS(=O)(=O)/C=C/c1ccccc1)c1ccc(F)cc1Cl
active: [5] 0.459 µM | [6] 2.51 µM | [9] 22.3 µM | [11] 11.3 µM | [16] 28.7 µM | [18] 2.67 µM | [20] 23.4 µM
not listed: [19]
inactive: all other assays above

Nc1cccc(N)c1
active: [3] 33 µM
inactive: all other assays above

CCn1nc(Cc2ccccc2)cc1C1CCN(C[C@H]2C[C@H](N(C)[C@@H](C(=O)O)C(C)C)C[C@@H]2c2cccc(F)c2)CC1
active: [3] 79.9 µM | [5] 13.7 µM | [6] 17.6 µM | [7] 24.6 µM | [8] 27.8 µM | [9] 20.4 µM | [10] 50 µM | [12] 50 µM | [19] 43.5 µM | [20] 13.4 µM
inactive: all other assays above

CCOC(=O)COc1ccc2c(c1)CC(NCC(O)c1cccc(Cl)c1)CC2 (stereo unspecified)
active: [5] 0.947 µM | [18] 45.8 µM
not listed: [19]
inactive: all other assays above

CCCC(=O)OCC
inactive: all assays above

CCOc1cccc(-n2cc(C(=O)N3CCN(c4cc(C(=O)O)c5ccccc5c4)CC3)nc2-c2ccc(C)cc2)c1
active: [1] 82.9 µM | [3] 27.7 µM | [4] 87.9 µM | [5] 26.5 µM | [6] 32.6 µM | [7] 25.6 µM | [8] 31.6 µM | [9] 14.7 µM | [10] 28.9 µM | [11] 31.1 µM | [12] 12.4 µM | [13] 88 µM | [14] 83.7 µM | [17] 80.5 µM | [18] 30.2 µM | [19] 29.8 µM | [20] 33.6 µM
inactive: [2] | [15] | [16]
